The record followed here is PubChem BioAssay (NCI).

Among the test systems are T-47D breast; BT-549 breast; MDA-MB-435 melanoma; SW-620 colon; MCF7 breast; HCT-116 colon; HCC-2998 colon; KM12 colon.
Assay in all cases: NCI-60 one-dose screen, 48 h (100 = growth as untreated, 0 = no growth, -100 = all killed)
Common to all, as to conditions: 10 µM unless noted

The structures appear in SMILES notation. About 83,000 compounds went through this panel and 20% of them were active in at least one assay; those are over-represented in the sample as a whole.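 Note: values are percent growth. 100 is the growth of untreated cells, values between 100 and 0 indicate rising inhibition; between -100 and 0 indicates cell death.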 A number with no mark means an inactive call. Active and inactive are the calls of the source. How the source made its calls: active means growth percent below 10; inactive means the rest.

On to `Cc1nn(-c2ccccc2)c(Cl)c1/C=C/C(=O)c1ccc(F)cc1`, for which the growth was 82.5% in the experiment with T-47D breast; 92.9% in the experiment with BT-549 breast; 87% in the experiment on MDA-MB-435 melanoma; 64.7% in the experiment with SW-620 colon; 41.5% in the experiment on MCF7 breast; 51.1% in the experiment on HCT-116 colon. Further, the growth in the experiment on HCC-2998 colon is 107%; in the experiment with KM12 colon, 84.9%.
As for `C[C@@H](Nc1ncnc2ccc(-c3cnc(N)nc3)cc12)c1ccc(F)cc1`, the growth with T-47D breast is 67.8%; with BT-549 breast, 69.3%; in the experiment on MDA-MB-435 melanoma it was 95.3%; in the experiment on SW-620 colon it was 95.8%; in the experiment with MCF7 breast, 82.5%; in the experiment with HCT-116 colon, 85.3%. Moreover, the growth in the experiment with HCC-2998 colon is 87.1%; in the experiment on KM12 colon it was 98.7%.
Regarding `COc1ccc(C(=O)C2C(C#N)C(C#N)C3c4ccccc4C=CN23)cc1` (stereo not given), the growth in the experiment with T-47D breast is 61.5%; in the experiment with BT-549 breast, 95%; with MDA-MB-435 melanoma, 96.1%; in the experiment on SW-620 colon it was 99.7%; in the experiment with MCF7 breast, 91.3%; in the experiment with HCT-116 colon, 86.1%. Further, the growth is 101% with HCC-2998 colon and 98.3% with KM12 colon.
On to `CC(=O)N1N=C(c2ccc(-n3ccc(C(F)(F)F)n3)c(F)c2)CC1c1ccc[nH]1` (stereo not given), for which the growth is 91.9% in the experiment on T-47D breast; 111% in the experiment with BT-549 breast; 99.8% with MDA-MB-435 melanoma; 107% in the experiment with SW-620 colon; 92.8% with MCF7 breast; 103% with HCT-116 colon. Besides, the growth was 111% with HCC-2998 colon and 101% with KM12 colon.
Turning to `Cc1cccc(-c2cn3ccnc3c(-c3ccc4ncn(Cc5ccccc5)c4c3)n2)c1`, the growth is 13.9% with T-47D breast; 101% in the experiment with BT-549 breast; 99.1% in the experiment on MDA-MB-435 melanoma; 100% with SW-620 colon; 77.8% with MCF7 breast; 63.3% in the experiment on HCT-116 colon. The growth with HCC-2998 colon is 111%; in the experiment on KM12 colon it was 78%.
In the case of `C[C@H](c1nc2ccc(N)cc2[nH]1)[C@H]1CC[C@H]2[C@@H]3CCC4=CC(=O)CC[C@]4(C)[C@H]3CC[C@]12C`, the growth was 77.8% in the experiment with T-47D breast; 70% with BT-549 breast; 95.7% in the experiment on MDA-MB-435 melanoma; 102% in the experiment on SW-620 colon; 67.9% with MCF7 breast; 74.6% in the experiment on HCT-116 colon. For the same compound, the growth with HCC-2998 colon was 93.5%; in the experiment with KM12 colon, 91.8%.
With `CCN1C(=O)N(CC)C2Nn3c(s/c(=C\c4ccc(OC)cc4)c3=O)=NC21` (stereo not given), the growth with T-47D breast is 48.8%; in the experiment on BT-549 breast, 62.9%; in the experiment with MDA-MB-435 melanoma, -26.9% (active); with SW-620 colon it was 25.5%; in the experiment on MCF7 breast, 21%; in the experiment with HCT-116 colon it was 29.4%. The growth was 95.7% with HCC-2998 colon and 37.8% in the experiment with KM12 colon.
Regarding `C[C@H]1[C@H](C)CC[C@]2(C(=O)Nc3ccc4ncccc4c3)CC[C@]3(C)C(=CC[C@@H]4[C@@]5(C)CCCNC(C)(C)[C@@H]5CC[C@]43C)[C@H]12`, the growth was 78% with T-47D breast; 92% in the experiment on BT-549 breast; -91.8% (active) in the experiment with MDA-MB-435 melanoma; -83.9% (active) with SW-620 colon; -83.4% (active) with MCF7 breast; -100% (active) in the experiment with HCT-116 colon. Moreover, the growth was -84.4% (active) in the experiment with HCC-2998 colon and -60.5% (active) with KM12 colon.
On to `Fc1ccc2c(-c3cncn3CCc3ccccc3)c[nH]c2c1`, for which the growth was 74.4% in the experiment on T-47D breast; 105% in the experiment on BT-549 breast; 93.2% in the experiment on MDA-MB-435 melanoma; 90.8% in the experiment with SW-620 colon; 86.6% with MCF7 breast; 75.7% in the experiment with HCT-116 colon. Also, the growth in the experiment on HCC-2998 colon was 102%; in the experiment on KM12 colon it was 97.9%.
On to `Cc1cc2nc3c4ccc(Br)cc4n(CCN(C)C)c3nc2cc1C`, for which the growth in the experiment with T-47D breast was 21.6%; with BT-549 breast, 57.5%; in the experiment on MDA-MB-435 melanoma, 18.3%; with SW-620 colon it was 0.693% (active); with MCF7 breast it was 0.513% (active); in the experiment with HCT-116 colon, 9.24% (active). Also, the growth is 17% with HCC-2998 colon and 23.8% in the experiment with KM12 colon.
`CC1=C(C(=O)/C=C/c2ccc(N(C)C)cc2)C(c2ccccc2)NC(=S)N1` (stereo not given): the growth was 101% in the experiment with T-47D breast; 118% with BT-549 breast; 102% with MDA-MB-435 melanoma; 98.8% in the experiment on SW-620 colon; 99.2% with MCF7 breast; 101% in the experiment with HCT-116 colon. Besides, the growth with HCC-2998 colon was 108%; in the experiment with KM12 colon, 101%.
As to `C=C1C(=O)O[C@H]2[C@H]1CC/C(CNC(=O)/C=C/c1cccc(OC)c1)=C\CC[C@@]1(C)O[C@@H]21`, the growth was -4.32% (active) in the experiment with T-47D breast; -12.3% (active) in the experiment with BT-549 breast; 16.7% in the experiment on MDA-MB-435 melanoma; -61.9% (active) with SW-620 colon; -7.47% (active) with MCF7 breast; -62.2% (active) in the experiment on HCT-116 colon. Moreover, the growth with HCC-2998 colon was 36.5%; in the experiment with KM12 colon, 80%.
Consider `COc1cc(-c2cc(-c3ccc(N(C)C)cc3)nc(N3CCOCC3)c2C#N)cc(OC)c1OC`, for which the growth in the experiment on T-47D breast was 29.5%; with BT-549 breast, 47.2%; with MDA-MB-435 melanoma it was 4.97% (active); in the experiment with SW-620 colon, 42.5%; in the experiment with MCF7 breast it was 36.2%; with HCT-116 colon, 12.3%. For the same compound, the growth with HCC-2998 colon is 19.8%; with KM12 colon, 28.3%.
In the case of `COc1ccc(/C=C/c2nc(Nc3ccc(S(=O)(=O)Nc4cc(C)on4)cc3)c3ccccc3n2)cc1`, the growth was 37.4% with T-47D breast; 85.8% in the experiment with BT-549 breast; 39.3% in the experiment on MDA-MB-435 melanoma; 70% in the experiment on SW-620 colon; 32.1% in the experiment with MCF7 breast; 68.1% in the experiment on HCT-116 colon. The figures for the growth in the experiment on HCC-2998 colon and with KM12 colon were 69.6% and 49%, respectively.
Turning to `O=C1c2cccc3c(-c4ccc5c(c4)ncn5C4CCCCC4)ccc(c23)C(=O)N1CCO`, the growth in the experiment with T-47D breast was 68%; in the experiment with BT-549 breast it was 95.2%; with MDA-MB-435 melanoma, 109%; in the experiment with SW-620 colon it was 104%; in the experiment with MCF7 breast, 97.8%; with HCT-116 colon, 80%. Further, the growth in the experiment on HCC-2998 colon is 93.2%; with KM12 colon, 86.7%.
